Data published in article PMC5540273 (PLoS ONE, 2017).
Where two headings read alike, the source gives them in different places.

Experiments:
DMPK2 = system: T1, DMPK2; conditions: concentration: 1 μM, replicates: in singlicate; n = 1
T1 construct: gene CDC42BPG

DMPK = conditions: concentration: 1 μM, replicates: in singlicate; n = 1
DRAK1 = system: T2, DRAK1; conditions: concentration: 1 μM, replicates: in singlicate; n = 1
T2 construct: gene STK17A

DRAK2 = system: T3, DRAK2; conditions: concentration: 1 μM, replicates: in singlicate; n = 1
T3 construct: gene STK17B

DYRK1A = conditions: concentration: 1 μM, replicates: in singlicate; n = 1
DYRK1B = conditions: n = 1
DYRK2 = conditions: concentration: 1 μM, replicates: in singlicate; n = 1
EGFR = conditions: concentration: 1 μM, replicates: in singlicate; n = 1
EIF2AK1 = conditions: concentration: 1 μM, replicates: in singlicate; n = 1
EPHA1 = conditions: concentration: 1 μM, replicates: in singlicate; n = 1
[1] = concentration: 1 μM, replicates: in singlicate
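Further: KINOMEscan kinase panel screen.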

## CC(=O)c1c(C)c2cnc(Nc3ccc(N4CCNCC4)cn3)nc2n(C2CCCC2)c1=O
DMPK2
  %Inh: 96%
DMPK
  %Inh: 15%
DRAK1
  %Inh: 8%
DRAK2
  %Inh: 5%
DYRK1A
  %Inh: 0%
DYRK1B; [1]
  %Inh: 0%
DYRK2
  %Inh: 0%
EGFR
  %Inh: 4%
EIF2AK1
  %Inh: 0%
EPHA1
  %Inh: 24%

## CC[C@@H]1CO[C@H](C(=O)Nc2ccccc2)CN1c1cc(-c2ccc3c(N)n[nH]c3c2)nc(NC)n1 [GSK2376236]
DMPK2
  %Inh: 5%
DMPK
  %Inh: 0%
DRAK1
  %Inh: 95.3%
DRAK2
  %Inh: 68%
DYRK1A
  %Inh: 1%
DYRK1B; [1]
  %Inh: 0%
DYRK2
  %Inh: 12%
EGFR
  %Inh: 71%
EIF2AK1
  %Inh: 0%
EPHA1
  %Inh: 3%

## COc1ccc2cc(-c3nc(-c4ccccc4C(C)C)[nH]c3-c3ccncc3)ccc2c1 [SB-660566]
DMPK2
  %Inh: 0%
DMPK
  %Inh: 0%
DRAK1
  %Inh: 6%
DRAK2
  %Inh: 0%
DYRK1A
  %Inh: 31%
DYRK1B; [1]
  %Inh: 15%
DYRK2
  %Inh: 7%
EGFR
  %Inh: 18%
EIF2AK1
  %Inh: 3%
EPHA1
  %Inh: 22%

## COc1ccc(Nc2nccc(-c3ccc(NC(=O)c4cc5cc(F)ccc5[nH]4)cc3)n2)cc1 [GSK1229496]
DMPK2
  %Inh: 4%
DMPK
  %Inh: 0%
DRAK1
  %Inh: 69%
DRAK2
  %Inh: 19%
DYRK1A
  %Inh: 14%
DYRK1B; [1]
  %Inh: 0%
DYRK2
  %Inh: 0%
EGFR
  %Inh: 14%
EIF2AK1
  %Inh: 0%
EPHA1
  %Inh: 0%

## Cc1ccc(-c2nc(Nc3ccncc3)c3ccccc3n2)s1 [GSK189015]
DMPK2
  %Inh: 13%
DMPK
  %Inh: 0%
DRAK1
  %Inh: 5%
DRAK2
  %Inh: 0%
DYRK1A
  %Inh: 28%
DYRK1B; [1]
  %Inh: 3%
DYRK2
  %Inh: 27%
EGFR
  %Inh: 25%
EIF2AK1
  %Inh: 0%
EPHA1
  %Inh: 16%

## CS(=O)(=O)CCNCc1nc(-c2ccc3ncnc(Nc4ccc(OCc5ccccc5)c(Cl)c4)c3c2)cs1.Cl [GW582764]
DMPK2
  %Inh: 0%
DMPK
  %Inh: 0%
DRAK1
  %Inh: 4%
DRAK2
  %Inh: 0%
DYRK1A
  %Inh: 19%
DYRK1B; [1]
  %Inh: 0%
DYRK2
  %Inh: 0%
EIF2AK1
  %Inh: 0%
EPHA1
  %Inh: 8%

## COc1ccc(-c2coc3ccc(-c4nnc(C)o4)cc23)cc1
DMPK2
  %Inh: 0%
DMPK
  %Inh: 0%
DRAK1
  %Inh: 0%
DRAK2
  %Inh: 0%
DYRK1A
  %Inh: 40%
DYRK1B; [1]
  %Inh: 0%
DYRK2
  %Inh: 0%
EGFR
  %Inh: 0%
EIF2AK1
  %Inh: 0%
EPHA1
  %Inh: 0%

## COC(=O)C(Cc1ccccc1)NC(=O)NC1CCN(c2ccnc(Nc3ccc(F)cc3)n2)C1 (stereo not shown) [GSK1379714]
DMPK2
  %Inh: 0%
DMPK
  %Inh: 0%
DRAK1
  %Inh: 0%
DRAK2
  %Inh: 0%
DYRK1A
  %Inh: 10%
DYRK1B; [1]
  %Inh: 10%
DYRK2
  %Inh: 0%
EGFR
  %Inh: 31%
EIF2AK1
  %Inh: 0%
EPHA1
  %Inh: 7%

## Fc1ccc(-c2nn3cccc(F)c3c2-c2ccncc2)cc1 [GW475620]
DMPK2
  %Inh: 81%
DMPK
  %Inh: 28%
DRAK1
  %Inh: 0%
DRAK2
  %Inh: 17%
DYRK1A
  %Inh: 7%
DYRK1B; [1]
  %Inh: 0%
DYRK2
  %Inh: 0%
EGFR
  %Inh: 52%
EIF2AK1
  %Inh: 0%
EPHA1
  %Inh: 22%

## Cc1c(Cn2c(C)c(C)n3c(=O)cc(N4CCOCC4)nc23)cccc1C(F)(F)F [GSK2328680]
DMPK2
  %Inh: 0%
DMPK
  %Inh: 0%
DRAK1
  %Inh: 7%
DRAK2
  %Inh: 0%
DYRK1A
  %Inh: 4%
DYRK1B; [1]
  %Inh: 2%
DYRK2
  %Inh: 6%
EGFR
  %Inh: 11%
EIF2AK1
  %Inh: 0%
EPHA1
  %Inh: 20%

## CS(=O)(=O)Cc1ccc(Nc2nccc(-c3c(-c4cccc(NC(=O)C5CCCCC5)c4)nn4ncccc34)n2)cc1 [GSK350559]
DMPK2
  %Inh: 35%
DMPK
  %Inh: 0%
DRAK1
  %Inh: 0%
DRAK2
  %Inh: 0%
DYRK1A
  %Inh: 26%
DYRK1B; 1 µM
  %Inh: 0%
DYRK2
  %Inh: 5%
EGFR
  %Inh: 68%
EIF2AK1
  %Inh: 22%
EPHA1
  %Inh: 6%

## COc1cc2ncnc(Nc3cccc(Br)c3)c2cc1OC.Cl [GI230329]
DMPK2
  %Inh: 5%
DMPK
  %Inh: 6%
DRAK1
  %Inh: 34%
DRAK2
  %Inh: 0%
DYRK1A
  %Inh: 15%
DYRK1B; [1]
  %Inh: 0%
DYRK2
  %Inh: 21%
EIF2AK1
  %Inh: 47%
EPHA1
  %Inh: 18%

## Cl.Cl.Cl.N#Cc1ccc(CCNc2nccc(-c3cccc(CN4CCNCC4)c3)n2)cc1 [GSK2137462]
DMPK2
  %Inh: 41%
DMPK
  %Inh: 10%
DRAK1
  %Inh: 0%
DRAK2
  %Inh: 0%
DYRK1A
  %Inh: 0%
DYRK1B; [1]
  %Inh: 0%
DYRK2
  %Inh: 24%
EGFR
  %Inh: 11%
EIF2AK1
  %Inh: 2%
EPHA1
  %Inh: 19%

## Cc1ccc(NC(=O)Nc2ccccc2)cc1-c1ccc(C(=O)Nc2ccncc2)cc1 [GSK1398471]
DMPK2
  %Inh: 9%
DMPK
  %Inh: 0%
DRAK1
  %Inh: 9%
DRAK2
  %Inh: 0%
DYRK1A
  %Inh: 9%
DYRK1B; [1]
  %Inh: 0%
DYRK2
  %Inh: 14%
EGFR
  %Inh: 10%
EIF2AK1
  %Inh: 0%
EPHA1
  %Inh: 24%

## CNc1cc(-c2ccc3c(N)n[nH]c3c2)nc(N)n1 [GSK2224810]
DMPK2
  %Inh: 10%
DMPK
  %Inh: 0%
DRAK1
  %Inh: 95.3%
DRAK2
  %Inh: 77%
DYRK1A
  %Inh: 64%
DYRK1B; [1]
  %Inh: 43%
DYRK2
  %Inh: 90%
EGFR
  %Inh: 17%
EIF2AK1
  %Inh: 0%
EPHA1
  %Inh: 9%
